Assay outcomes from PubChem BioAssay.
MCF10A rerep = induces DNA re-replication in MCF 10a normal breast cells; MCF 10A DNA re-replication, Hoechst nuclear intensity, 48 h; Potency, µM (doses to about 46.1 µM), for inactives: top-dose activity, positive = re-replication, actives largely listed as activators; 350,000 tested, 2.9% active; AID 624296; also: % of control where 0% means no effect; nearly all actives have a fitted effect of over 50% in size
HT1080-NT tox = kills 2HG-producing HT-1080-NT fibrosarcoma cells; 360,000 tested, 1.6% active; Potency, µM (top dose mostly 46.1 µM), inactives show at the top dose activity, negative = less viability, actives largely listed as cytotoxic; HT-1080-NT fibrosarcoma viability, CellTiter-Glo ATP luminescence, 48 h;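 also: NT is the 2HG producing partner of a matched IDH1 knockdown line; 0% = DMSO-treated cells and -100% = media-only wells without cells; nearly all actives have a fitted effect of over 55% in size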
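Viability by CellTiter-Glo luminescence after 48 h compound exposure at 37C of HT-1080-NT cells (750/well, RPMI, 5% FBS). % activity scaled between DMSO wells and medium-only wells, then curve-fitted and categorized by curve class.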
SW480 rerep = induces DNA re-replication in SW480 colon adenocarcinoma cells; AID 624297; 340,000 tested, 1.8% active; Potency, µM (series often up to 46.1 µM), for the others: at the top dose re-replication activation, most hits filed as activators; SW480 DNA re-replication, Hoechst DNA content imaging, 48 h; also: % of control where 0% means no effect; nearly all actives have a fitted effect of over 55% in size
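Image-based read-out: total Hoechst fluorescence of nuclei (405 nm excitation, 500-530 nm emission), with hits raising the fraction of high-intensity nuclei. SW480 colon cells incubated 48 hr with compounds at 37 C.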
HT1080 IDH1KD tx = kills HT-1080 cells with IDH1 knockdown. HT-1080 IDH1 knockdown viability, ATP luminescence, 48 h. Potency, µM (series often up to 46.1 µM), for the others: at the top dose activity, negative = toxicity, usual class: cytotoxic. 360,000 tested, 2% active;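 also: 0% = DMSO wells and -100% = cell-free medium wells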
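Assay cells: HT-1080 with IDH1 knockdown, 750 per well, RPMI/5% FBS. Exposure: 48 h at 37 °C following 2 h pre-incubation. Read: CellTiter-Glo luminescence; fitted concentration-response, curve class assigned.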
KB-3-1 cytotox = kills parental KB-3-1 adenocarcinoma cells; 400,000 tested, 1.4% active; KB-3-1 viability, CellTiter-Glo ATP luminescence, 72 h; Potency, µM (series often up to 46.1 µM), hits mostly cytotoxic; also: % is scaled to controls: 0 for no effect and ±100 for the full control effect; nearly all actives have a fitted effect of over 60% in size
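Cells are dispensed, compounds pinned in, plates held at 37 °C for 72 h, then CellTiter-Glo is added and luminescence read after 10 minutes. Cell line: parental KB-3-1 in phenol-red-free DMEM, 10% FBS.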
KB-V1 cytotox = kills drug-selected multidrug resistant KB-V1 cells; KB-V1 MDR cells viability, CellTiter-Glo, 72 h; Potency, µM (titrated, usually from 46.1 µM), most hits filed as cytotoxic; 400,000 tested, 3.4% active; AID 1347076; also: % is scaled to controls: 0 for no effect and ±100 for the full control effect; nearly all actives have a fitted effect of over 60% in size
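KB-V1 cells (P-gp-expressing MDR subline of KB-3-1) in phenol-red-free DMEM with 10% FBS were exposed to library compounds over a concentration series for 72 h at 37 degrees C. Viability read by CellTiter-Glo luminescence; concentration-effect curves fitted after normalization.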
* hit, by the source's call; i = inactive; ? = inconclusive; nt = no result shown; ! = not active in a repeat; [ ] = dose if it differs, or a comment. Hits are enriched below; roughly 8% of the tested compounds scored in any of these assays. Calls follow the shape of the dose curve; as a rule, active = well fitted curve in the direction sought with a large enough effect; inconclusive = small, poorly fitted or top-dose-only effect, or another doubt; inactive = no such curve, though single readings can be large; an effect the other way counts as inactive or inconclusive. Potency is read from the fitted curve at half-maximal effect.

SMILES	MCF10A rerep	HT1080-NT tox	SW480 rerep	HT1080 IDH1KD tx	KB-3-1 cytotox	KB-V1 cytotox
Cc1cc(C)nc(N/N=C/c2cccc3ccccc23)n1	-6%	14%	4%	4%	i	18µM*
CCc1nc2c(OCc3cc(Cl)cc(Cl)c3)cccn2c1N(C)C(=O)Nc1ccccc1OC	nt	?	nt	?	?	21µM*
COc1ccccc1NC(=O)CCc1nc(-c2ccccc2F)no1	0%	-1%	5%	0%	i	?
Cc1cc(C=O)cc(C)c1[N+](=O)[O-]	nt	nt	nt	nt	i	i
CCCC[C@@H](CN[C@H](C)CNC)NCC1CCC(C(C)(C)C)CC1 (some centres undefined)	?	?	-8%[9.22 µM]	18µM*	?	?
CCN(CC)C(=O)[C@H]1CC(CC(=O)NCCC2=CCCCC2)C(=O)N2CCc3c([nH]c4ccccc34)[C@]12C (some centres undefined)	3%	-1%	?	-11%	i	i
COc1cc(C2C(C(=O)Nc3ccccc3C)=C(C)Nc3ncnn32)ccc1OCC(N)=O (centres undefined)	nt	nt	nt	nt	i	?
CSc1ccc(Cn2c(C)c(C(=O)NCCC#N)sc2=O)cc1	nt	-5%	nt	?	?	15µM*
CC(Oc1ccccc1)C(=O)Nc1ccc(C(=O)OCc2cc(=O)n3nc(C4CC4)sc3n2)cc1 (centres undefined)	nt	nt	nt	nt	i	?
Nc1cccc[n+]1C(c1ccnc2ccccc12)[n+]1ccccc1N	nt	nt	nt	nt	i	i
CCOc1ccc(Cn2nnc(C(=O)Nc3cccc(SC)c3)c2N)cc1	nt	nt	nt	nt	i	i
CCn1cc([N+](=O)[O-])c(C(=O)N2N=C(c3cccc4ccccc34)CC2c2ccccc2O)n1 (centres undefined)	12%	?	?	18µM*	i	i
CCCSc1nc2sc3c(c2c(=O)n1-c1ccccc1)CCC(C)C3 (centres undefined)	nt	nt	nt	nt	i	i
COc1ccc(CCNc2nc(-c3ccc(OC)c(OC)c3)cc(C(F)(F)F)n2)cc1OC	nt	nt	nt	nt	?	i
Cc1cc(C)c(NC(=O)c2nc3ccccc3nc2N2CCCCC2)c(C)c1	nt	nt	nt	nt	i	i
COc1ccc(NC(=S)NCCCc2ccccc2)cc1	-1%	7%	18µM*	0%	i	i
Clc1ccc(/C=N/Nc2nnc(-c3ncc[nH]3)c3ccccc23)cc1	9%	?	23%	?	i	7.3µM*
CCn1cc(Cl)c(C(=O)N2N=C(c3ccc4ccccc4c3)CC2c2ccccc2O)n1 (centres undefined)	29%	?	?	?	21µM*	?
COc1cc(NC(=O)COc2ccc(Cl)cc2)ccc1NC(=O)C(C)C	-15%	-2%	30%	-3%	i	i
COc1ccc(-c2cnnc(N/N=C/c3ccc(-c4ccc([N+](=O)[O-])cc4)o3)n2)cc1	1µM*	-27%	?	?	4.6µM*	18µM*
COc1ccc(-n2cccc2C=O)cc1	-5%	9%	-4%	7%	i	?
O=C1CCc2cc(S(=O)(=O)Nc3cc(F)cc(Cl)c3)c(F)cc2N1	nt	nt	nt	nt	i	i
COc1ccc(S(=O)(=O)N(CC(=O)Nc2ccc(S(=O)(=O)N3CCOCC3)cc2)c2ccccc2)cc1	7%	-11%	-2%	-15%	?	5.2µM*
COc1ccc(-c2oc(=O)c3cc(OC)c(OC)cc3c2C#CCCCO)cc1	?	-11%	19%	-4%	i	i
Cc1nn(-c2nc(-c3ccc(F)cc3)cc(C(F)(F)F)n2)c(C)c1Br	nt	nt	nt	nt	i	i
SMILES	MCF10A rerep	HT1080-NT tox	SW480 rerep	HT1080 IDH1KD tx	KB-3-1 cytotox	KB-V1 cytotox
C=CCN(c1ccc(C(=O)Nc2ccc(C)c(C)c2)cc1)S(C)(=O)=O	0%	-1%	0%	-4%	i	21µM*
Cc1ccc2c(c1)c(=O)c(S(=O)(=O)c1ccc(F)cc1)cn2CC(=O)Nc1ccc2c(c1)OCO2	nt	nt	nt	nt	i	?
COc1ccccc1CNC(=O)c1ccc(-c2ccccc2C(F)(F)F)o1	15µM*	-21%	1%	-17%	i	i
CS(=O)(=O)N1N=C(c2cccs2)CC1c1ccccc1O (centres undefined)	-8%	3%	1%	-4%	i	i
CCOC(=O)c1sc2nc(C)cc(C)c2c1N	18µM*	0%	?	-16%	i	i
C#CCn1c(=NC(=O)c2ccc(Cl)s2)sc2cccc(OC)c21	18µM*	-1%	11%	10%	i	i
CCCCCn1c(=NC(=O)c2ccco2)c(C(=O)OCC)cc2c(=O)n3ccccc3nc21	?	8%	?	5%	i	5.2µM*!
Cc1cc2ccccc2n1CCNC(=O)c1ccc(S(=O)(=O)N2CCOCC2)cc1	3.7µM*	-20%	16µM*	?	i	i
C=CCSc1cc(C)nc2c(-c3ccc(Cl)cc3)c(C)nn12	21µM*	11%	?	2%	i	?
Cc1ccc(S(=O)(=O)c2cnc(SCC(=O)Nc3cc(C)cc(C)c3)nc2N)cc1	nt	nt	nt	nt	i	?
CCCNC(=O)CNC(=S)N(Cc1cc(OC)c(OC)c(OC)c1)C1CCCC1	9%	4%	-42%	1%	i	16µM*
CCc1ccccc1NC(=O)CN1C(=O)c2cccnc2Oc2ccc(Cl)cc21	nt	nt	nt	nt	i	i
COc1cccc(NC(=O)CSc2nc3n[nH]c(C)c3c(=N)n2-c2cccc(OC)c2)c1	13%	?	3%	-10%[9.24 µM]	i	i
C[C@H](CO)N1C[C@H](C)[C@@H](CN(C)CC2CC2)Oc2c(NC(=O)C3CC3)cccc2C1=O	-23%	1%	?	1%	i	i
CCOC(=O)O[C@]1(C(=O)COC(=O)CC)CC[C@@H]2[C@@H]3CCC4=CC(=O)C=C[C@@]4(C)[C@H]3[C@H](O)C[C@]21C	8%[20.6 µM]	nt	4%[20.6 µM]	nt	nt	nt
Cc1c(C)n(Cc2ccccc2)c2ccc(C(=O)NCCN3CCOCC3)cc12	11%	-26%	17%	-21%	i	i
COc1ccc(/C=N\N=C2/SC(CC(=O)O)C(=O)N2c2ccc(O)cc2)cc1 (centres undefined)	16µM*	5%	1%	-3%	i	i
